Results published in PubChem BioAssay AID463173 (ICCB-Longwood Screening Facility, Harvard Medical School, 2010).
About 1,700 (3.3%) of roughly 52,000 compounds were called active. Rule as the data show it: active = survival mostly below about 52% (no sharp cut-off); inactive = mostly above about 56%. What follows is part of a selection rich in actives, with near analogues and random picks from the rest.

test system: Wild type; assay: S. aureus survival, RN4220 and DeltatarO strains – OD600, teichoic acid synthesis inhibitors, primary screen (AID 463173); details: S. aureus RN4220 wild type/DeltatarO growth, OD600, 18 h, hits give low values, screened at 18.75 µg/mL (by protocol)

SMILES | survival
Cc1cc(C(F)(F)F)nn1-c1nc(-c2ccccc2)cc(C(F)(F)F)n1 | 13% (active)
COc1ccc(CCNC(=O)C2COc3ccccc3C2)cc1OC (centres undefined) | 59% (inactive)
COc1ccc(CCNC(=O)Cn2c(-c3ccc(F)cc3)cc(C(C)=O)c2C)cc1OC | 54% (inactive)
COc1ccc(C)cc1-n1c(-c2ccc(Cl)cc2)cc2c1CC(C)(C)CC2=O | 94% (inactive)
CC1=NN(C(C#N)c2ccccc2)C(C)(C)C1 (centres undefined) | 113% (inactive)
Cc1ccc(-n2ncc(C(=O)N3CCN(c4ncccn4)CC3)c2C2CCN(C(=O)OC(C)(C)C)CC2)cc1 | 71% (inactive)
Cc1cc(C)c(C#N)c(N2CCN(c3cccc(C)c3C)CC2)n1 | 109% (inactive)
CCOC(=O)c1ccc(NC(=O)CCn2ccc(C)n2)cc1 | 110% (inactive)
CCOc1ccc(OCC)c(NS(=O)(=O)c2c(C(=O)N3CCC(C)CC3)c(C)n(C)c2C)c1 | 0% (active)
CCNC(=O)c1c(C)oc2ncn(C)c(=O)c12 | 119% (inactive)
Cc1ccc(C)c(NC(=O)N2CCN(C(=O)c3nsc4ccccc34)CC2)c1 | 69% (inactive)
O=C(CSc1nc2c(c(=O)[nH]1)CN(Cc1ccc3c(c1)OCO3)CC2)Nc1ccccc1Cl | 81% (inactive)
COc1ccc(-c2nc3scc(CCNS(=O)(=O)c4c(C)noc4C)n3n2)cc1OC | 123% (inactive)
CN(C)CCCN(C(=O)c1ccc(Br)s1)c1nc2ccc(F)cc2s1 | -6% (active)
Cc1ccc(N2CC(NC(=O)/C=C\c3ccc4c(c3)OCO4)CC2=O)cc1C (centres undefined) | 130% (inactive)
Cc1cccc(OC(=O)c2cc(-c3ccc4c(c3)OCCO4)on2)c1C | -6% (active)
COc1ccc(-c2noc(-c3ccccc3NC(=O)c3cc(OC)c(OC)c(OC)c3)n2)cc1 | 79% (inactive)
CC(C)Nc1nc(NC(C)C)nc(N(C)C)n1 | 115% (inactive)
CN(C)c1ccc(C(CNS(=O)(=O)c2ccc(F)cc2)N2CCCC2)cc1 (centres undefined) | 124% (inactive)
CCCCNc1cc(N2CCN(C3CCCCC3)CC2)c2noc3c2c1C(=O)c1ccccc1-3 | -1% (active)
CCc1ccc(C2C(C(=O)Nc3ccccc3OC)=C(C)Nc3c(C(=O)Nc4ccc(C)cc4)cnn32)cc1 (centres undefined) | 74% (inactive)
COC(=O)c1cc2sc(C)cc2n1Cc1cccc(OC)c1 | 0% (active)
CCOc1ccc(NC(=O)N2CCC(CN3CCC(C)CC3)CC2)cc1 | 127% (inactive)
Cc1cccc(Cn2c(SCc3ccc(C(=O)NCc4ccccc4F)cc3)nc3ccncc32)c1 | 80% (inactive)

SMILES | survival
Cc1ccc(S(=O)(=O)N2CCC(C(=O)NCc3ccccc3Cl)CC2)cc1 | 64% (inactive)
COc1ccccc1-c1nc(SCC(=O)c2ccc(Cl)cc2)n[nH]1 | 131% (inactive)
COc1ccc(S(=O)(=O)Nc2cccc(-c3ccc(N4CCCCCC4)nn3)c2)cc1F | 71% (inactive)
CC(C)Oc1ccc(CNC(=O)c2sc3ncccc3c2-n2cccc2)cc1 | 64% (inactive)
CCCCC(CC)Cn1c(Oc2ccccc2)nc2c1c(=O)n(C)c(=O)n2C (centres undefined) | -2% (active)
Cc1ccc2oc(=O)n(CCNC(=O)Nc3ccc(C)c(F)c3)c2c1 | 108% (inactive)
N/C(=N\OC(=O)c1ccccc1)c1cccnc1 | 109% (inactive)
Cc1ccc(-c2nc3ccccn3c2Nc2ccc3c(c2)OCO3)o1 | 48% (inactive)
CCOc1ccc(CCNC(=O)C2CCN(Cc3nc(-c4ccccc4C)oc3C)CC2)cc1OCC | 81% (inactive)
COc1ccc(CNc2nc(-c3ccc(OC)c(OC)c3)cc(C(F)(F)F)n2)cc1 | 27% (inactive)
O=C(Cn1cnc2nc3c(cc2c1=O)CCCC3)Nc1ccc(F)cc1Cl | 72% (inactive)
CCc1cccc(NCc2ccccc2-c2nnc(-c3ccccc3Cl)o2)c1 | 81% (inactive)
CCOC(=O)c1cnc2c(ccc3ccccc32)c1Nc1ccccc1OC | 69% (inactive)
CCCN(CCC)CCNC(=O)c1cc2c(-c3ccccc3F)nn(C)c2s1 | 97% (inactive)
O=C(NCCc1ccc(Cl)cc1)c1cc2c(s1)-c1ccccc1OC2 | 105% (inactive)
CCCCN(C)CC(O)Cn1cc(/C=C/C(=O)c2ccc(Br)cc2)c2ccccc21 (centres undefined) | 15% (active)
Cc1cccc(N2CCN(C(=O)CCS(=O)(=O)c3ccc4c(c3)CC(=O)N4C)CC2C)c1 (centres undefined) | -4% (active)
Cc1nc(-c2ccccc2)sc1CCNS(=O)(=O)c1ccccc1 | 69% (inactive)
Cc1cc(NC(=O)c2cccnc2)cc(-c2nc3cc(Cl)ccc3o2)c1O | 157% (inactive)
O=C(C1CCN(c2ncnc3c2nc2n3CCCCC2)CC1)N1CCN(c2ccc(Cl)cc2)CC1 | 55% (inactive)
O=C(Nc1ccc(N2CCN(CCOc3ccc(Cl)cc3)CC2)c(C(=O)O)c1)c1ccc(F)cc1 | -3% (active)
COc1ccc(CNCCNC(=O)c2cccs2)c(OC)c1OC | 108% (inactive)
Cc1cccc(C(=O)NCc2nc3ccccc3n2Cc2ccccc2Cl)c1 | 107% (inactive)
CCCCn1c(COc2cccc(OC)c2)nc2ccccc21 | 88% (inactive)

SMILES | survival
CCOC(=O)c1cnn(Cc2ccccc2)c1N | 104% (inactive)
CCCCOC(=O)c1cccc(NC(=O)/C=C/c2ccccc2Cl)c1 | 7% (active)
CCN1CCN(C(c2ccccc2)c2c(O)cc(C)n(CCOC)c2=O)CC1 (centres undefined) | 91% (inactive)
COc1ccc(C2C(C(=O)Nc3ccccc3)=C(C)Nc3c(C(=O)Nc4ccccc4)cnn32)cc1 (centres undefined) | 134% (inactive)
Cc1c(NC=O)c(=O)n(-c2ccccc2)n1C | 107% (inactive)
O=C(NCCc1ccccc1)c1ccc2nc(CCc3ccccc3)oc2c1 | 0% (active)
O=C(/C=C/c1cn(CC(O)CN2CCCCCC2)c2ccccc12)c1ccc(Br)cc1 (centres undefined) | 14% (active)
CCOC(=O)Cn1c(=O)n(CC2CCCO2)c2nc(-c3ccc(C(C)C)cc3)nc(C(N)=O)c21 (centres undefined) | 1% (active)
CCCCN(CC)CCNC(=O)c1cn(CCOC)c(=O)c2c1c1ccccc1n2C | 89% (inactive)
CCc1ccccc1NC(=O)c1sc2nc3n(c(=O)c2c1C)CCC3 | 90% (inactive)
O=C(NCC1CCN(Cc2ccccc2F)CC1)Nc1ccc(F)c(Cl)c1 | 73% (inactive)
Clc1ccc(-c2nc3ccccn3c2Nc2ccc3c(c2)OCCO3)s1 | 79% (inactive)
NC(=O)CSc1nc2ccc(NC(=O)COc3ccccc3)cc2s1 | 86% (inactive)
O=C(CN1C(=O)c2ccccc2Sc2ccc(C(=O)N3CCOCC3)cc21)Nc1ccc(Cl)cc1F | 73% (inactive)
Cc1cccc(NC(=O)CSc2nc3ccccc3nc2N2CCOCC2)c1C | 65% (inactive)
COc1ccc(-c2nc(CS(=O)CC(=O)NCc3ccccc3OC)c(C)o2)cc1 (centres undefined) | 123% (inactive)
N#C/C(=C/C=C/c1ccco1)c1nc2ccccc2[nH]1 | 113% (inactive)
Cc1ccc(O)c(-c2n[nH]c3c2C(c2ccc(F)cc2)N(Cc2ccco2)C3=O)c1 (centres undefined) | 2% (active)
Cc1ccn2c(Nc3ccccc3C)c(-c3ccccn3)nc2c1 | 24% (active)
CCOc1ccc(-c2cc(NC(=O)Nc3ccc(Cl)cc3)c(C(=O)OC)s2)cc1 | 88% (inactive)
Cc1ccccc1OCCn1c(CCNC(=O)C2CCCCC2)nc2ccccc21 | 90% (inactive)
O=C(O)c1ccc(-c2nc3ccccc3[nH]2)cc1 | 106% (inactive)
Cc1ccc(C)c(NC(=O)C(Cc2ccccc2)n2cccc2)c1 (centres undefined) | 134% (inactive)
Cc1cc(C)cc(NC(=O)c2ccc3c(c2)nnn3C2CCCC2)c1 | 121% (inactive)

SMILES | survival
Cc1cccc(CNC(=O)C2CCC(CNS(=O)(=O)c3ccc4c(c3)CCCC(=O)N4)CC2)c1 (centres undefined) | 65% (inactive)
COc1cc(NC(=O)CSc2ncc(S(=O)(=O)c3ccc(Br)cc3)c(=O)[nH]2)cc(OC)c1 | 84% (inactive)
Cn1nc(C(=O)N2CCN(c3cccc(Cl)c3)CC2)c2c1-c1ccccc1S(=O)(=O)C2 | 46% (inactive)
CCc1ccc2ncc3c(-c4ccccc4)nn(-c4ccccc4)c3c2c1 | 7% (active)
C1CN(C(N2CCOCC2)N2CCOCC2)CCO1 | 104% (inactive)
COc1cccc(CNC(=O)CN2C(=O)COc3ccc(S(=O)(=O)N4CCCCC4)cc32)c1 | 100% (inactive)
Cc1ccc(NC(=O)Cc2coc3ccc(C(C)C)cc23)cc1Cl | 53% (inactive)
CCOC(=O)CSc1nc2sc3c(c2c(=O)n1Cc1ccccc1)CC(C)CC3 (centres undefined) | 68% (inactive)
CCOc1cccc(C(=O)Nc2cc(C)c(O)c(-c3nc4ncccc4o3)c2)c1 | 84% (inactive)
Cc1cc(C)n(CCc2nc3c4ccccc4nc(N4CCN(c5cccc(C)c5C)CC4)n3n2)n1 | 74% (inactive)
CCc1ccc(-c2cc(C)no2)cc1S(=O)(=O)Nc1cc(OC)c(OC)c(OC)c1 | 83% (inactive)
COc1cccc(CNC(=O)CN2C(=O)COc3ccc(S(=O)(=O)Nc4ccccc4)cc32)c1 | 73% (inactive)
Cc1ccc(-c2nn3c(-c4ccccc4C)nnc3c3ccccc23)cc1 | 51% (inactive)
Fc1ccc(C(NCCc2ccccc2)c2nnc(-c3ccccc3Cl)o2)cc1 (centres undefined) | 94% (inactive)
CC1CCN(C(=O)Cn2cc(SCC(=O)NCc3ccccc3)c3ccccc32)CC1 | 86% (inactive)
Cc1cccc(-n2c(Cc3ccccc3)nnc2SCc2nc(-c3cccs3)no2)c1 | 63% (inactive)
CCOc1ccc(/C=C/c2nc(C#N)c(N3CCN(c4ccc(OC)cc4)CC3)o2)cc1 | 84% (inactive)
O=C(CCSCc1ccc(Cl)cc1)NCc1ccc(F)cc1Cl | 79% (inactive)
O=S(=O)(c1ccccc1)c1nc(-c2ccc(Cl)cc2Cl)oc1N1CCCCC1 | 57% (inactive)
CCOCCCNC(=O)c1ccc2c(=O)n(CCc3ccccc3)c(=O)[nH]c2c1 | 79% (inactive)
CCc1ccc2nc(N(Cc3cccnc3)C(=O)c3cccs3)sc2c1 | 127% (inactive)
CC(=O)OC(COc1ccccc1)Cn1cnc2cc(C)c(C)cc21 (centres undefined) | 125% (inactive)
